Test [1] addresses Bile acid receptor (Homo sapiens) (UniProt Q96RI1). The test can be described thus: ATG_IR1_CIS: Attagene CIS-FACTORIAL HepG2 Assay for human Nuclear Receptor Subfamily 1 Group H Member 4 (NR1H4), IR1 submotif (AID 2282946). The conditions noted are these: IR1 reporter transcription, actives raise or lower the signal. In outline: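 HepG2 cells transiently transfected with multiplexed cis-element reporter units read endogenous transcription factor activity. After 24 h compound exposure, reporter mRNA was quantified by RT-PCR, fluorescent labelling, HpaI digestion and capillary electrophoresis; bidirectional fitting versus DMSO baseline.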

Test [2] is described as follows: ATG_GRE_CIS: Attagene CIS-FACTORIAL HepG2 Assay for human Glucocorticoid Response Elements (GRE) (AID 2282947). The conditions noted are these: HepG2 GRE cis-reporter, Attagene multiplex mRNA; actives raise or lower the signal. Put shortly:
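Reporter transcripts read by RT-PCR with capillary electrophoresis fluorescence after a 24 h chemical exposure of HepG2 cells transiently transfected with multiple cis-element reporter units. Gain or loss fitted against DMSO.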

The nature of test [3]: ATG_ISRE_CIS: Attagene CIS-FACTORIAL HepG2 Assay for human Interferon Regulatory Factor 1 (IRF1) binding to an Interferon-Stimulated Response Element (ISRE) (AID 2282948). The conditions noted are these: HepG2 ISRE cis-reporter (Attagene), mRNA transcription readout; actives raise or lower the signal. Put shortly:
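Multiplexed mRNA reporter readout in human liver HepG2 cells: cis-element-driven reporters transfected, compound added for 24 h, transcripts amplified, fluorescently labelled and sized by capillary electrophoresis; curve fitting bidirectional against DMSO.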

The nature of test [4]: ATG_M_06_CIS: Attagene CIS-FACTORIAL HepG2 Assay for M06 Transcription Factor (Internal Marker) (AID 2282950). The conditions noted are these: HepG2 Attagene CIS-FACTORIAL M06 internal marker reporter; actives raise or lower the signal. Put shortly:
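HepG2 cells transiently transfected with cis-regulated multiple reporter transcription units were exposed to chemical for 24 h; reporter mRNA was quantified by RT-PCR, 6-FAM primer labelling, HpaI digestion and capillary electrophoresis, fitted bidirectionally against DMSO.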

For test [5], the target named is Hypoxia-inducible factor 1-alpha (Homo sapiens) (UniProt Q16665). The test can be described thus: ATG_HIF1a_CIS: Attagene CIS-FACTORIAL HepG2 Assay for human Hypoxia Inducible Factor 1 (HIF1A) (AID 2282951). The conditions noted are these: HepG2 Attagene cis-factorial HIF1a reporter transcription; actives raise or lower the signal. Put shortly:
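Transient MRTU transfection of human HepG2 liver cells, 24 h compound treatment, then total RNA isolation, oligo(dT) reverse transcription, PCR amplification, fluorescent labelling and capillary electrophoresis of reporter fragments. Gain or loss relative to DMSO.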

Test [6] has as its target Hepatocyte nuclear factor 6 (Homo sapiens) (UniProt Q9UBC0). Put plainly: ATG_HNF6_CIS: Attagene CIS-FACTORIAL HepG2 Assay for human Hepatocyte Nuclear Factor 6 (HNF6) (AID 2282952). The settings on record: HepG2 Attagene cis-factorial HNF6 reporter transcription; actives raise or lower the signal. In outline:
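Using cis-element reporters in HepG2 liver cells, the assay tracks endogenous factor-driven transcription 24 h post-dosing. Signal comes from 6-FAM-labelled, HpaI-digested RT-PCR fragments, with gain or loss scored against DMSO.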

Test [7] concerns the target Heat shock factor protein 1 (Homo sapiens) (UniProt Q00613). The test can be described thus: ATG_HSE_CIS: Attagene CIS-FACTORIAL HepG2 Assay for human Heat Shock Transcription Factor 1 (HSE) (AID 2282953). The settings on record: HepG2 HSE cis-reporter, Attagene RNA transcription; actives raise or lower the signal. In outline:
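HepG2 cells transiently transfected with multiple reporter transcription units under cis-regulatory promoter control, measuring endogenous transcription factor activity. After 24 h chemical exposure, reporter mRNA quantified by RT-PCR, fluorescent labelling, HpaI digestion and capillary electrophoresis; bidirectional fit versus DMSO.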

Test [8] can be described thus: ATG_MRE_CIS: Attagene CIS-FACTORIAL HepG2 Assay for human Metal Responsive Element (MRE) (AID 2282954). The conditions noted are these: HepG2 MRE cis-reporter transcription, Attagene multiplex; actives raise or lower the signal. In outline: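 Endogenous MRE-dependent transcription read as reporter mRNA in transiently transfected human HepG2 cells at 24 h. RNA reverse-transcribed, PCR-amplified, labelled and resolved by capillary electrophoresis; gain or loss relative to DMSO.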

The nature of test [9]: ATG_PBREM_CIS: Attagene CIS-FACTORIAL HepG2 Assay for human Phenobarbital-responsive Enhancer Module (PBREM) (AID 2282955). The settings on record: HepG2 PBREM cis-reporter, Attagene multiplexed transcription; actives raise or lower the signal. Put shortly:
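Endogenous transcription factors in human liver HepG2 cells drive a PBREM cis-element reporter, whose transcript level after 24 h treatment is quantified by RT-PCR with capillary electrophoresis; activity fitted in both directions against DMSO.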

In test [10] the target is Paired box protein Pax-6 (Homo sapiens) (UniProt P26367). The test can be described thus: ATG_Pax6_CIS: Attagene CIS-FACTORIAL HepG2 Assay for human Paired Box 6 (PAX6) (AID 2282956). The settings on record: HepG2 CIS-FACTORIAL PAX6 reporter transcription, RNA readout; actives raise or lower the signal. In outline: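 Fluorescent RT-PCR products separated by capillary electrophoresis report PAX6-linked promoter mRNA in HepG2 cells 24 h post-dose. Curves fitted bidirectionally, DMSO as negative control.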
Paired box protein Pax-6 (Homo sapiens), sequence (P26367 whole entry, looked up): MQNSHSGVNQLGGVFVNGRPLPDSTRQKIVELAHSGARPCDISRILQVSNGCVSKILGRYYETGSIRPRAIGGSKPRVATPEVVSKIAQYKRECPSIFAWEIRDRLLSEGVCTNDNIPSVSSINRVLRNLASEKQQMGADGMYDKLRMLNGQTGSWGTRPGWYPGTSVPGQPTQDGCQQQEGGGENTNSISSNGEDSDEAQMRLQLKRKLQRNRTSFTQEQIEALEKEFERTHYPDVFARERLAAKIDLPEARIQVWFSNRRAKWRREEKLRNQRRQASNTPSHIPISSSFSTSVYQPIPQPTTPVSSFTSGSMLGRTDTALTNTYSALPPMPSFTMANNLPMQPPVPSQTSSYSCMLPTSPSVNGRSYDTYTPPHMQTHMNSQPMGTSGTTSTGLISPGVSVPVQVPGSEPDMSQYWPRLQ

Test [11] is described as follows: ATG_PXRE_CIS: Attagene CIS-FACTORIAL HepG2 Assay for human Pregnane X Receptor Element (PXRE) (AID 2282957). The settings on record: HepG2 Attagene CIS-FACTORIAL PXRE reporter, mRNA; actives raise or lower the signal. In outline:
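Using HepG2 transfected with multiple reporter transcription units, endogenous factor-driven transcription was scored as reporter mRNA after 24 h exposure.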

The nature of test [12]: ATG_PPRE_CIS: Attagene CIS-FACTORIAL HepG2 Assay for human Peroxisome Proliferator-activated Response Element (PPRE) (AID 2282958). The settings on record: HepG2 PPRE cis-element reporter, Attagene transcription factor profiling; actives raise or lower the signal. Put shortly: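 HepG2, transient MRTU transfection (cis promoter elements, endogenous TFs). 24 h dosing. RNA → oligo(dT) RT → PCR → 6-FAM primer extension → HpaI digest → CE. Bidirectional fit vs DMSO.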

Test [13] can be described thus: ATG_Sox_CIS: Attagene CIS-FACTORIAL HepG2 Assay for human SRY-box transcription factor (SOX) (AID 2282960). The settings on record: HepG2 Attagene cis-factorial SOX reporter, mRNA; actives raise or lower the signal. In outline:
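Endogenous factor activity in human liver HepG2 cells carrying transfected cis-regulated reporter units. RNA taken 24 h post-dose, reverse-transcribed, PCR-amplified and sized by capillary electrophoresis. Gain or loss of signal fitted relative to DMSO.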

The target of test [14] is Transcription factor Sp1 (Homo sapiens) (UniProt P08047). The test can be described thus: ATG_Sp1_CIS: Attagene CIS-FACTORIAL HepG2 Assay for human Specificity Protein 1 (Sp1) (AID 2282961). The conditions noted are these: HepG2 Sp1 cis-reporter transcription, actives raise or lower the signal. In outline: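 Transient MRTU-transfected HepG2, 24 h compound exposure. Total RNA → oligo(dT) RT → PCR of reporter → 6-FAM primer extension → HpaI digest → CE. Endpoint fitted both directions vs DMSO.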
Transcription factor Sp1 (Homo sapiens), sequence (P08047 whole entry, looked up): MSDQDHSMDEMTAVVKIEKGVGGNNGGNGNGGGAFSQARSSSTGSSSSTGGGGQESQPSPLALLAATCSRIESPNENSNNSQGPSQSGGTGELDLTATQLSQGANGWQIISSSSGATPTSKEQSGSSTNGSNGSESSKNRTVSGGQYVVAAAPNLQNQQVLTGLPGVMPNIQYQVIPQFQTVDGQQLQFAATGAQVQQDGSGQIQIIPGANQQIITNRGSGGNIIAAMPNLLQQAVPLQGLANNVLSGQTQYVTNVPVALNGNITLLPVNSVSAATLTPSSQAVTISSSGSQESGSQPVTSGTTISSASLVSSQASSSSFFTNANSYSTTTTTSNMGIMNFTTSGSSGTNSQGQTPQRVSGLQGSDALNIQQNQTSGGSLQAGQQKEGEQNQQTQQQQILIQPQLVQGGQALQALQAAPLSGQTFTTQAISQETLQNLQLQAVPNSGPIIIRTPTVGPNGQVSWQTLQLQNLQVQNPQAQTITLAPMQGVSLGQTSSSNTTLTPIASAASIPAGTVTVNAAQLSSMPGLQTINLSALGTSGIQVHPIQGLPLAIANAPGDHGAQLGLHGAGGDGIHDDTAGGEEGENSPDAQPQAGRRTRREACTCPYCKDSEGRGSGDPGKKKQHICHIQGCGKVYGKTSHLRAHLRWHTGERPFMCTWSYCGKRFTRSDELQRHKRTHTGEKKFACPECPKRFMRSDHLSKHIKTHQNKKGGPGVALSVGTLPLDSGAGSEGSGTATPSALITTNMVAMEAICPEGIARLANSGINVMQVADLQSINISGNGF

Test [15] has as its target Signal transducer and activator of transcription 3 (Homo sapiens) (UniProt P40763). The test can be described thus: ATG_STAT3_CIS: Attagene CIS-FACTORIAL HepG2 Assay for human Signal Transducer and Activator of Transcription 3 (STAT3) (AID 2282963). The conditions noted are these: HepG2, Attagene cis-factorial STAT3 reporter transcription; actives raise or lower the signal. In outline: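 Readout is reporter transcript quantified by RT-PCR and capillary electrophoresis, with 6-FAM primer extension and HpaI digestion. Total RNA is taken 24 h after dosing transiently transfected HepG2 carrying cis-regulated reporter units. Bidirectional fit against DMSO.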

Test [16] is described as follows: ATG_TA_CIS: Attagene CIS-FACTORIAL HepG2 Assay for human TA Basal Promoter (AID 2282964). The conditions noted are these: HepG2 Attagene CIS-factorial TA basal promoter reporter; actives raise or lower the signal. In outline:
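HepG2 cells transiently transfected with multiplexed cis-promoter reporter units, dosed 24 h. Reporter mRNA measured by RT-PCR, 6-FAM labelling, HpaI digestion and capillary electrophoresis; bidirectional fit versus DMSO baseline, serving as background control.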

Test [17] can be described thus: ATG_TCF_b_cat_CIS: Attagene CIS-FACTORIAL HepG2 Assay for human T-Cell-Factor with beta-catenin (TCF/b-cat) (AID 2282965). The conditions noted are these: HepG2 TCF/beta-catenin cis-reporter transcription, actives raise or lower the signal. In outline:
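Endogenous transcription factor activity is captured through cis-promoter reporter constructs transiently introduced into human HepG2 liver cells. Induced reporter mRNA is measured after 24 h and fitted bidirectionally relative to DMSO.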

The nature of test [18]: ATG_M_32_CIS: Attagene CIS-FACTORIAL HepG2 Assay for M32 Transcription Factor (Internal Marker) (AID 2282949).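 Further: background control marker of the multiplexed CIS panel rather than a real target.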 The conditions noted are these: HepG2 Attagene cis-factorial M32 reporter, mRNA; actives raise or lower the signal. Put shortly: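 HepG2 human liver cells transiently transfected with cis-promoter-driven multiple reporter transcription units, dosed 24 h. Reporter mRNA quantified by RT-PCR, FAM-labelled primer extension, HpaI digest and capillary electrophoresis; bidirectional fit versus DMSO baseline.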

The nature of test [19]: ATG_RORE_CIS: Attagene CIS-FACTORIAL HepG2 Assay for human RAR-related Orphan Receptor Element (RORE) (AID 2282959). The settings on record: HepG2 Attagene cis-factorial RORE reporter, mRNA; actives raise or lower the signal. In outline: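 Transient MRTU transfection of human HepG2 liver cells (FuGene 6); 24 h compound exposure; TriZol RNA, oligo(dT) RT, PCR, FAM labeling, HpaI cut, CE fragment analysis. DMSO = negative control/baseline.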

Test [20] is described as follows: ATG_SREBP_CIS: Attagene CIS-FACTORIAL HepG2 Assay for human Sterol Regulatory Element Binding (SREBP) (AID 2282962). The settings on record: HepG2 Attagene cis-factorial SREBP reporter, mRNA; actives raise or lower the signal. In outline:
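Endogenous factor activity is measured in HepG2 through multiplexed reporter units under cis-element control. Following a 24 h incubation, reporter transcripts are reverse-transcribed, PCR-amplified and sized by capillary electrophoresis; activity is fitted in both directions relative to DMSO.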

Calls of active or inactive are those of the source. How the source made its calls: active means hit-call score of the fitted dose curve at least 0.9, where 1 is the maximum; inactive means score below 0.9.

Heat shock factor protein 1 (Homo sapiens), sequence (Q00613 whole entry, looked up): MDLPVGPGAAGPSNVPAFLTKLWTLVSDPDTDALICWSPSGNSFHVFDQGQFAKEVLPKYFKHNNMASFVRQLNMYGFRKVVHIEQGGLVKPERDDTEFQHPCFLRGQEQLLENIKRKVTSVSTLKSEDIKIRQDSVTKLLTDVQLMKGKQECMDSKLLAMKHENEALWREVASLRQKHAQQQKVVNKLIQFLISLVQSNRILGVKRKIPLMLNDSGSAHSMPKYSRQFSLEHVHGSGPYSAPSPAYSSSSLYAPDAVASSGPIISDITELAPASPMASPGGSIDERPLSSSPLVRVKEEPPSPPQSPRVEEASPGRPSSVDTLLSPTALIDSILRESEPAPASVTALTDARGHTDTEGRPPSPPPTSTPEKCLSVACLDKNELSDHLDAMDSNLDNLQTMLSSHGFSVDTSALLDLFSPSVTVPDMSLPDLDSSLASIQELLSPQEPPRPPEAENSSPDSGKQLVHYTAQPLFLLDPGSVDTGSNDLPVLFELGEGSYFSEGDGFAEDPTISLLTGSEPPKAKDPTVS
Hypoxia-inducible factor 1-alpha (Homo sapiens), sequence (Q16665 whole entry, looked up, the tested form may be a part): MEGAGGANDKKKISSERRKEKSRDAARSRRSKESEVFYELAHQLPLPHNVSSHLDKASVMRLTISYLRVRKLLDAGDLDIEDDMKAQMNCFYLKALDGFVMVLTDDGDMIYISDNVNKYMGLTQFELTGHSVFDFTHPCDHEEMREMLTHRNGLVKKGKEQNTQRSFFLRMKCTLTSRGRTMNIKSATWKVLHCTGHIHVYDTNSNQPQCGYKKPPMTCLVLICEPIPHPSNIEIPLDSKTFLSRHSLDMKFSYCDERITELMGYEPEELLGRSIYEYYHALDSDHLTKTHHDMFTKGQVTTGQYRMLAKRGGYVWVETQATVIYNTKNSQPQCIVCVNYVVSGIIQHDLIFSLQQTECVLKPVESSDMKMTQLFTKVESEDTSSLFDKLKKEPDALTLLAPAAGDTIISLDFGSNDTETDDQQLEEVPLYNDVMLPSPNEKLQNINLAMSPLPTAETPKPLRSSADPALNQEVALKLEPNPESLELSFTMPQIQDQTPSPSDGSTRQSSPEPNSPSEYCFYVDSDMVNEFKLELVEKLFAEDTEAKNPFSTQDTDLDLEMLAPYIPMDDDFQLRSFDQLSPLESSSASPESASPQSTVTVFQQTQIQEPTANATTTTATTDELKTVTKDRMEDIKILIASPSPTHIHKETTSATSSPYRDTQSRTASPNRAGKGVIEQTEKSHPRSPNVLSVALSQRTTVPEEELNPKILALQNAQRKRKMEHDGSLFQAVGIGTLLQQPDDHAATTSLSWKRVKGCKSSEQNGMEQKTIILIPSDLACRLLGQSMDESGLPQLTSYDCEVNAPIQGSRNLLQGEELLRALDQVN
Bile acid receptor (Homo sapiens), sequence (Q96RI1 whole entry, looked up): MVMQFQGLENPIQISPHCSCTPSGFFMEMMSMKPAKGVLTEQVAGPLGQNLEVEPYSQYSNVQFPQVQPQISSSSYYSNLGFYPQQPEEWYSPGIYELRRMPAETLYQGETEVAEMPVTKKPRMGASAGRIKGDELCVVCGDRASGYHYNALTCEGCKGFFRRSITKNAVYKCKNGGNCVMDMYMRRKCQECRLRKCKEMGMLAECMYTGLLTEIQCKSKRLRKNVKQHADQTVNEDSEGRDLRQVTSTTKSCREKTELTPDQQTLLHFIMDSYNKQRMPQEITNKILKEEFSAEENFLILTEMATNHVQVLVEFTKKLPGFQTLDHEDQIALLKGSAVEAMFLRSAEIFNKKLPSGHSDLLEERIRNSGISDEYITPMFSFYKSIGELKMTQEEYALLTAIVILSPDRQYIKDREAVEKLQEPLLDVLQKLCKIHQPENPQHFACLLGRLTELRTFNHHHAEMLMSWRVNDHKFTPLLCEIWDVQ
Signal transducer and activator of transcription 3 (Homo sapiens), sequence (P40763 whole entry, looked up): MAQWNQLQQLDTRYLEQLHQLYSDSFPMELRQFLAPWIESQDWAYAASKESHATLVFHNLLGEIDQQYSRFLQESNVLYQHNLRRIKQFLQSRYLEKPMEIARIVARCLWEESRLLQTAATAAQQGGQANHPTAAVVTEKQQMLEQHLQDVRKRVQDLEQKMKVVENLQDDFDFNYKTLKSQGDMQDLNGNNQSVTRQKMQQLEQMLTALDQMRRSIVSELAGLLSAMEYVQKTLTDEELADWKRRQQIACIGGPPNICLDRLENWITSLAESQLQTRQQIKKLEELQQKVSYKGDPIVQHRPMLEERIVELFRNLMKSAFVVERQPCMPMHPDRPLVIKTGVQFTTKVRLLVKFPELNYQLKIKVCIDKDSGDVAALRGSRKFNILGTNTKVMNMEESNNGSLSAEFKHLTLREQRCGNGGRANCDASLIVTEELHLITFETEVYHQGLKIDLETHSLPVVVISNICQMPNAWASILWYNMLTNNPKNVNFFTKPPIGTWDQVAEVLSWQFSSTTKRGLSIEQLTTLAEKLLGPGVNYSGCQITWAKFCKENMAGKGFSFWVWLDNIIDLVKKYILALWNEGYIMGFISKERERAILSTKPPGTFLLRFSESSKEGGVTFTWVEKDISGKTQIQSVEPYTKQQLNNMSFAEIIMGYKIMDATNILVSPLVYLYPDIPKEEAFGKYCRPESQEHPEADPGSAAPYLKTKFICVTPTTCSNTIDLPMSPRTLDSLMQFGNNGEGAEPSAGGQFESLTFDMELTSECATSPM
Hepatocyte nuclear factor 6 (Homo sapiens), sequence (Q9UBC0 whole entry, looked up, the tested form may be a part): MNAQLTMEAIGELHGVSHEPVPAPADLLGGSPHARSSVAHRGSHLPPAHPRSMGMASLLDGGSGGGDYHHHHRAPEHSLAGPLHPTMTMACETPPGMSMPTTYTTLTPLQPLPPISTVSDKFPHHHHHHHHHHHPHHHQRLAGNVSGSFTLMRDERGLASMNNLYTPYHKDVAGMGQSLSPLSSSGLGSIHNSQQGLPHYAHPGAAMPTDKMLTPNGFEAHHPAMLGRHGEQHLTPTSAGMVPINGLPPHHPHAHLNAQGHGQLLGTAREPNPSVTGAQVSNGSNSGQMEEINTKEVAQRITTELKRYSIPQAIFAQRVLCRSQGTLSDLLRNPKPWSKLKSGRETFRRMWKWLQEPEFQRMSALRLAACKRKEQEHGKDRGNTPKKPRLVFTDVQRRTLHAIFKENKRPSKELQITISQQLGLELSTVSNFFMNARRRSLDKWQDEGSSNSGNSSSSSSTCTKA

Consider `COC(N)=O`, for which the outcome in [1], in test [2], in [3], in test [4], in test [6] and in test [7] was inactive. In addition, the compound was classed as inactive in test [8], in test [9], in [10], in test [11], in [12] and in [13]. Moreover, the call in [14], in test [15], in test [16] and in test [17] was inactive. The AC50 (usually the concentration giving half of the maximal activity seen) in test [5] was 100 µM (active).
With `O=C(O)C(F)(F)OC(F)(F)C(F)(F)OC(F)(F)C(=O)O`, the result in [1], in [2], in test [3], in test [18], in [4] and in test [5] was inactive. For the same compound, the result in test [6], in test [7], in [8], in test [9], in test [11] and in [12] was inactive. Further, the compound was called inactive in [19], in test [13], in test [14], in [20], in test [15] and in [16]. The call in test [17] was inactive.
For the compound `CNC(=O)Oc1ccc(N(C)C)c(C)c1`, the compound was classed as inactive in [1], in test [2], in test [3], in [18], in test [4] and in [5]. In addition, the outcome in test [6], in test [7], in test [8], in test [9], in test [12] and in test [13] was inactive. Besides, the result in test [14], in test [20], in [15], in [16] and in test [17] was inactive. Further, the AC50 in test [11] is 38.3 µM (active).
Regarding `CC(C)CBr`, the call in [1], in test [2], in test [3], in test [4], in [5] and in [6] was inactive. The call in [7], in [8], in [9], in [10], in [11] and in test [12] was inactive. Besides, the compound was classed as inactive in [19], in test [13], in test [14], in test [20], in test [15] and in test [16]. Besides, the call in test [17] was inactive.
Take `Cn1[nH]nnc1=S`: the outcome in test [1], in test [2], in test [3], in test [18], in test [4] and in test [6] was inactive. Further, the call in test [7], in test [8], in test [9], in test [11], in [12] and in test [19] was inactive. The outcome in test [13], in test [14], in test [15], in [16] and in test [17] was inactive. The AC50 in test [5] was 27 µM (active).
